From PubChem BioAssay (EPA / NIEHS)
The source made the active and inactive calls. Rule for the calls: active = hit-call score of the fitted dose curve at least 0.9, where 1 is the maximum; inactive = score below 0.9.

Assay: ATG_GRE_CIS: Attagene CIS-FACTORIAL HepG2 Assay for human Glucocorticoid Response Elements (GRE) (AID 2282947)
Details: HepG2 GRE cis-reporter, Attagene multiplex mRNA; actives raise or lower the signal
Experimental: ATG_CIS is a cell-based, multiplexed-readout assay that uses HepG2, a human liver cell line, with measurements taken at 24 hours after chemical dosing in a 24-well plate.ATG_GRE_CIS is one of 52 assay component(s) measured or calculated from the ATG_CIS assay. It is designed to make measurements of mRNA induction, a form of inducible reporter, as detected with fluorescence intensity signals by Reverse transcription polymerase chain reaction (RT-PCR) and Capillary electrophoresis technology.Data from the assay component ATG_GRE_CIS was analyzed into 1 assay endpoint. This assay endpoint, ATG_GRE_CIS, was analyzed with bidirectional fitting relative to DMSO as the negative control and baseline of activity. Using a type of inducible reporter, measures of mRNA for gain or loss-of-signal activity can be used to understand the reporter gene at the transcription factor-level as they relate to the gene NR3C1. Furthermore, this assay endpoint can be referred to as a primary readout, because this assay has produced multiple assay endpoints where this one serves a reporter gene function. To generalize the intended target to other relatable targets, this assay endpoint is annotated to the nuclear receptor intended target family, where the subfamily is steroidal.
Human liver HepG2 cells are transiently transfected with multiple reporter transcription units (MRTUs) in 6-well plates using FuGene 6 reagent (Roche; 3 ml FuGene/1 mg DNA). The MRTU constructs are regulated by a cis-regulating element (promoter). […] A major difference between the CIS and TRANS system is that in CIS activities of endogenous TFs are measured, whereas the TRANS assay evaluates changes in activities of exogenous, chimeric NR-Gal4 proteins. […] At the end of 24 hour incubation, total RNA was isolated using TriZol reagent (Invitrogen). The isolated RNA is then reverse-transcribed using oligo(dT) primer and Mo-MLV reverse transcriptase (Invitrogen) with DNAse I (Ambion) treatment for 30 min. The one-tenth of the produced cDNA was amplified by PCR using Taq DNA polymerase (Invitrogen) and two reporter sequence-specific primers. The PCR products were fluorescently labeled by primer extension with 6-arboxyfluorescein (6-FAM) 5'-labeled reporter sequence-specific primer (2 min at 95 C, 20 s at 68 C and 10 min at 72 C) and these products were digested with 5U of HpaI (New England Biolabs) for 2h at 37 C. The fragments were purified using Qiaquick PCR columns (Qiagen), analyzed on an ABI 3130xL genetic analyzer (Applied Biosystems) with peak positions identified by using a set of X-rhodamine (ROX)-labeled MapMarker1000 molecular weight standards (BioVentures). The raw capillary electrophoresis data was processed using Attagraph software (Attagene).
For `CC1OC(=O)C(C)OC1=O` (stereo not given), the outcome was “inactive”. For `CCNc1nc(NC(C)(C)C)nc(OC)n1`, the outcome was “inactive”. For `CCCCCCCCCCCCCC(=O)OC(C)C`, the outcome was “inactive”. For `CC(C)COC(=O)CC(C(=O)OCC(C)C)S(=O)(=O)O` (stereo not given), the outcome was “inactive”. In the case of `C1CNCCN1`, the outcome is reported as “inactive”. In the case of `CCN(CC)c1cccc(C)c1`, the outcome is reported as “inactive”. In the case of `Cc1cc(C)n(CO)n1`, the outcome is reported as “inactive”. In the case of `C=Cc1cccc(C)c1`, the outcome is reported as “inactive”. In the case of `C=CC(=O)OCCCCCCOC(=O)C=C`, the outcome is reported as “inactive”. In the case of `CC(C)c1cccc(C(C)C)c1N`, the outcome is reported as “inactive”. For `CC(=O)c1ccc(S(=O)(=O)NC(=O)NC2CCCCC2)cc1`, the outcome was “inactive”. For `CCCCOC(=O)CCC(C)=O`, the outcome was “inactive”. With `CN1CCN(C)CC1` the outcome was “inactive”. In the case of `CCCc1ccc(O)c(OC)c1`, the outcome is reported as “inactive”. For `O=C(O)c1cc(O)c2ccccc2c1O`, the AC50 was 21.8 µM (active). In the case of `C[Si](C)(C)N[Si](C)(C)C`, the outcome is reported as “inactive”. In the case of `C=Cc1ccc(OC(C)=O)cc1`, the outcome is reported as “inactive”. For `CC(C)(C)N`, the outcome was “inactive”. For `CCCCOCC(C)O` (stereo not given), the outcome was “inactive”. For `CCOC(=O)CC(=O)c1ccccc1`, the outcome was “inactive”. In the case of `CC(=O)OCCc1ccccc1`, the outcome is reported as “inactive”. With `CCOc1ccc(NC(N)=O)cc1` the outcome was “inactive”. With `CCC(C)c1ccccc1` (stereo not given) the outcome was “inactive”. In the case of `CC(CCC(=O)O)(c1ccc(O)cc1)c1ccc(O)cc1`, the outcome is reported as “inactive”. With `CC/C=C\C/C=C\C/C=C\CCCCCCCC(=O)OC` the outcome was “inactive”. For `CC(C)(c1ccccc1)c1ccc(Nc2ccc(C(C)(C)c3ccccc3)cc2)cc1`, the outcome was “inactive”. For `O=S(=O)(O)c1ccc(Nc2nc(Nc3ccc(C=Cc4ccc(Nc5nc(Nc6ccc(S(=O)(=O)O)cc6)nc(N(CCO)CCO)n5)cc4S(=O)(=O)O)c(S(=O)(=O)O)c3)nc(N(CCO)CCO)n2)cc1`, the outcome was “inactive”. With `CC(Cl)COP(=O)(OCC(C)Cl)OCC(C)Cl` (stereo not given) the outcome was “inactive”. For `COc1ccc(C(=O)/C(Br)=C\C(=O)O)cc1`, the outcome was “inactive”. In the case of `C=CCCCCCCCCC=O`, the outcome is reported as “inactive”. For `Cc1c(C(=O)c2c[nH]n(C)c2=O)ccc(S(C)(=O)=O)c1C1=NOCC1`, the outcome was “inactive”. In the case of `C=C1C[C@H]2[C@@H]3C=C(C)C4=CC(=O)CC[C@]4(C)[C@H]3CC[C@]2(C)[C@@]1(OC(C)=O)C(C)=O`, the AC50 is reported as 0.057 µM (active). For `O=C1CCCCCCCCCCC1`, the outcome was “inactive”. In the case of `CC(C)OC(=O)c1ccccc1`, the outcome is reported as “inactive”. With `CC1=NN(c2ccc(S(=O)(=O)O)cc2)C(=O)C1N=Nc1ccccc1` (stereo not given) the outcome was “inactive”. In the case of `Nc1ccc(C(=O)O)cc1`, the outcome is reported as “inactive”. For `CCCCCC1=CCCC1=O`, the outcome was “inactive”. With `Nc1cccc(N)n1` the outcome was “inactive”. For `Clc1cccnc1`, the outcome was “inactive”. With `CCCCCOC(=O)CCCCC` the outcome was “inactive”.
